Source: PubChem BioAssay AID1159580 (chemical genetic matrix, 2015)
Among all 5,500 compounds or so, about 2,000 (36%) were called active. Another 18% or so got no clear call; they are omitted. Cut-off read from the data, not from the text of the source: active = normalized growth mostly below about 0.91 (no sharp cut-off); inconclusive = no clear call, values can overlap the other calls; inactive = mostly above about 0.92. The list shows a part of the results.

Assay: chemical genetic growth profiling, strain panel (AID 1159580);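 note: tested at 20 µM; growth read once vehicle control cultures reached saturation at 30 °C; 1 = growth at the plate median or of vehicle wells; lower values mean less growth of the strain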
Settings: S. cerevisiae deletion strains, growth OD

Measured: normalized growth

CCC(=O)OCC(=O)C1(OC(=O)CC)C(C)CC2C3C(Cl)CC4=CC(=O)C=CC4(C)C3C(O)CC21C (stereo not given)
inactive: locus YAL021C, strain ccr4, stronger effect = lower value 1.02 | locus YAL026C, strain drs2, stronger effect = lower value 1.03 | locus YAL030W, strain snc1, stronger effect = lower value 1.01 | locus YBL061C, strain skt5, stronger effect = lower value 1.01 | locus YBR009C, strain hhf1, stronger effect = lower value 1.09 | locus YBR023C, strain chs3, stronger effect = lower value 1.02 | locus YBR171W, strain sec66, stronger effect = lower value 1.04 | locus YBR231C, strain swc5, stronger effect = lower value 1.02 | locus YBR279W, strain paf1, stronger effect = lower value 1.01 | locus YCL011C, strain gbp2, stronger effect = lower value 1.06 | locus YCL016C, strain dcc1, stronger effect = lower value 1.04 | locus YCL069W, strain vba3, stronger effect = lower value 1.04 | locus YCR088W, strain abp1, stronger effect = lower value 1.03 | locus YDL005C, strain med2, stronger effect = lower value 1.02 | locus YDL040C, strain nat1, stronger effect = lower value 1.01 | locus YDR001C, strain nth1, stronger effect = lower value 1.04 | locus YDR069C, strain doa4, stronger effect = lower value 1.02 | locus YDR137W, strain rgp1, stronger effect = lower value 1.03 | locus YDR159W, strain sac3, stronger effect = lower value 1.01 | locus YDR195W, strain ref2 1 | locus YDR297W, strain sur2, stronger effect = lower value 1.03 | locus YDR334W, strain swr1, stronger effect = lower value 1.02 | locus YDR335W, strain msn5, stronger effect = lower value 1.05 | locus YDR392W, strain spt3, stronger effect = lower value 1.08 | locus YEL003W, strain gim4, stronger effect = lower value 1.04 | locus YEL037C, strain rad23, stronger effect = lower value 1.05 | locus YEL061C, strain CIN8 (second series), stronger effect = lower value 1.02 | locus YER015W, strain faa2, stronger effect = lower value 1.01 | locus YER016W, strain bim1, stronger effect = lower value 1.04 | locus YER111C, strain swi4, stronger effect = lower value 1.04 | locus YER155C, strain BEM2 (second series), stronger effect = lower value 1.08 | locus YFR010W, strain ubp6, stronger effect = lower value 1.02 | locus YGL167C, strain pmr1, stronger effect = lower value 1.06 | locus YGL173C, strain kem1, stronger effect = lower value 1.02 | locus YGL227W, strain vid30, stronger effect = lower value 1.01 | locus YGL240W, strain doc1, stronger effect = lower value 1.01 | locus YGL253W, strain hxk2, stronger effect = lower value 1.02 | locus YHR013C, strain ard1, stronger effect = lower value 1.08 | locus YHR027C, strain rpn1, stronger effect = lower value 1.03 | locus YHR142W, strain chs7, stronger effect = lower value 1.04 | locus YJL092W, strain hpr5, stronger effect = lower value 1.04 | locus YJL095W, strain BCK1 (second series), stronger effect = lower value 1.06 | locus YJL115W, strain asf1, stronger effect = lower value 1.02 | locus YJL129C, strain trk1, stronger effect = lower value 0.987 | locus YJL154C, strain vps35, stronger effect = lower value 1.03 | locus YJL164C, strain tpk1, stronger effect = lower value 1.07 | locus YJL166W, strain qcr8, stronger effect = lower value 1 | locus YKL160W, strain elf1, stronger effect = lower value 1.04 | locus YKR026C, strain gcn3, stronger effect = lower value 1.03 | locus YKR091W, strain srl3, stronger effect = lower value 1.03 | locus YLL001W, strain dnm1, stronger effect = lower value 1.06 | locus YLL026W, stronger effect = lower value 1.04 | locus YLL041C, strain sdh2, stronger effect = lower value 1.05 | locus YLR027C, strain aat2, stronger effect = lower value 1.06 | locus YLR221C, strain rsa3, stronger effect = lower value 1.07 | locus YLR258W, strain gsy2, stronger effect = lower value 1.07 | locus YLR262C, strain YPT6 (second series), stronger effect = lower value 1.04 | locus YLR320W, strain mms22, stronger effect = lower value 1.02 | locus YLR342W, strain FKS1, stronger effect = lower value 1.03 | locus YLR357W, strain rsc2, stronger effect = lower value 1.09 | locus YLR370C, strain arc18, stronger effect = lower value 1.03 | locus YLR384C, strain iki3, stronger effect = lower value 1.03 | locus YML120C, strain ndi1, stronger effect = lower value 1.02 | locus YMR058W, strain fet3, stronger effect = lower value 1.02 | locus YMR125W, strain sto1, stronger effect = lower value 1.07 | locus YMR129W, stronger effect = lower value 1.03 | locus YMR205C, strain PFK2, stronger effect = lower value 1.02 | locus YMR231W, strain pep5, stronger effect = lower value 1.03 | locus YNL071W, strain lat1, stronger effect = lower value 1.02 | locus YNL209W, strain ssb2, stronger effect = lower value 1.01 | locus YNL248C, strain rpa49, stronger effect = lower value 1.03 | locus YNL322C, strain KRE1 (second series), stronger effect = lower value 1.01 | locus YNR049C, strain mso1, stronger effect = lower value 1.03 | locus YOR001W, strain rrp6, stronger effect = lower value 1.04 | locus YOR070C, strain gyp1, stronger effect = lower value 1.02 | locus YOR080W, strain dia2, stronger effect = lower value 1.02 | locus YOR083W, strain WHI5, stronger effect = lower value 1.04 | locus YOR106W, strain vam3, stronger effect = lower value 1 | locus YOR265W, strain rbl2, stronger effect = lower value 1.02 | locus YOR270C, strain vph1, stronger effect = lower value 0.923 | locus YOR290C, strain snf2, stronger effect = lower value 1.06 | locus YPL051W, strain arl3, stronger effect = lower value 1.04 | locus YPL078C, strain atp4, stronger effect = lower value 0.999 | locus YPL106C, strain sse1, stronger effect = lower value 1.12 | locus YPL240C, strain hsp82, stronger effect = lower value 1.02
